Test results taken from PubChem BioAssay AID2315 (National Center for Advancing Translational Sciences (NCATS), 2010).
The whole screen tested about 290,000 compounds, of which about 27,000 (9.3%) were called active. For the sample, actives were picked, then their nearest neighbours and some compounds at random. Unmarked numbers belong to inactive results. No stated cut-off is given here; in the data, active means inhibition mostly above about 28% (no sharp cut-off); inactive means mostly below about 43%. Where a SMILES comes first, the peptide text is derived from it. Bridges are numbered along the chain shown (N, C = ends).

Assay: A qHTS for Small Molecule Inhibitors of Shiga Toxin; further: 0% is about no effect
Settings: Vero cells, Shiga toxin protein synthesis inhibition reporter; at 38.7 µM, hits give high values

Row | Structure (SMILES) | inhibition
1 | COc1cc(CN2CCC(n3nccc3NC(=O)CCCc3ccccc3)CC2)ccc1O | 7.77%
2 | Cc1ccc(NC(=S)NC2CCCC2)cc1 | 85% (active)
3 | COCCNC(=O)c1ccc2c(c1)ncn2-c1ccc(C)c(Cl)c1 | 19.9%
4 | CC1CCN(CC(=O)c2c[nH]c3ccccc23)CC1 | 15.1%
5 | Nc1ccccc1SCc1cc([N+](=O)[O-])cc2c1OCOC2 | 62% (active)
6 | CCOC(=O)C1(Cc2ccccc2C)CCCN(C(=O)CN2C(=O)CSC2=O)C1 (configuration not stated) | 78.9% (active)
7 | O=C(COC(=O)CNC(=O)c1ccco1)Nc1ccc(F)cc1 | -5.84%
8 | CC(=O)c1cc(C#N)c(SCC(=O)Nc2nccs2)nc1C | 65% (active)
9 | CCOc1ccc(C(=O)Nc2cccc(-c3ccc4nncn4n3)c2)cc1 | 35.1%
10 | Nc1nonc1-n1nnc(C(=O)N/N=C/c2ccc(Cl)cc2)c1-c1ccc2c(c1)OCO2 | -3.05%
11 | COc1cc(Cl)ccc1OCc1cc(C(=O)N(C)CCc2c(C)n[nH]c2C)no1 | 18.3%
12 | CSc1nnc(-c2ccc(C(F)(F)F)cn2)o1 | 47.1% (active)
13 | NC(=O)c1ccc(N2CCOCC2)nc1 | -13.6%
14 | COc1cc(C(=O)N/C(=C\c2cn(C)c3ccccc23)C(=O)N2CCOCC2)cc(OC)c1OC | -2.55%
15 | CCSc1nc(O)c(C(c2cccc(OC)c2)c2c(O)nc(SCC)[nH]c2=O)c(=O)[nH]1 | 19.1%
16 | Cc1ccc(-n2c(C)cc(/C=N/Nc3ccc([N+](=O)[O-])cn3)c2C)c(C)c1 | 50.3%
17 | Cc1nn(C(=O)c2ccoc2C)c(N)c1-c1ccccc1 | 131% (active)
18 | CCOc1cccc(C(=O)Nc2cnn(Cc3ccccc3)c2)c1 | 17.4%
19 | CCn1c(CNc2ccc(OC)cc2)nnc1SCC(=O)c1ccc(OC)cc1 | -15.6% (active)

Row | Structure (SMILES) | inhibition
20 | CCCCCOc1ccc(CSC2=NCCN2)cc1[N+](=O)[O-] | 63.7% (active)
21 | CC(=O)NS(=O)(=O)c1ccc(N/C(N)=N/c2nc(C)cc(C)n2)cc1 | 4.41%
22 | Nc1ccc2nn(-c3ccc(Cl)cc3)nc2c1 | 99% (active)
23 | CC1CCN(S(=O)(=O)c2nnc(NC(=O)COc3ccccc3F)s2)CC1 | 2.6%
24 | CCn1c(SCC(=O)NC2CC2)nnc1-c1ccncc1 | 6.57%
25 | CC(C)c1ccc(S(=O)(=O)N2CCN(C(=O)c3ccc(N4CCCC4)c([N+](=O)[O-])c3)CC2)cc1 | 25.8%
26 | O=C(NCCCN1CCOCC1)c1cc(-c2ccc(Cl)cc2)on1 | 23.1%
27 | COc1cccc(OCCCN2CCCCCC2)c1 | 11.6%
28 | O=C(c1cn2ccccc2n1)N1CCc2c([nH]c3ccccc23)C1c1ccccn1 (configuration not stated) | 13.1%
29 | COc1cc(/C=C2\SC(=O)NC2=O)ccc1OCc1ccc(Cl)nc1 | -5.05%
30 | COc1cccc(NC(=O)C(C)Oc2ccccc2)c1 (configuration not stated) | -3.55%
31 | CCS(=O)(=O)c1cc([N+](=O)[O-])c(Sc2ccccc2N)s1 | 101% (active)
32 | COc1ccc(OC)c(S(=O)(=O)N2CCCC(C(=O)NCCc3ccccc3)C2)c1 (configuration not stated) | 9.04%
33 | CC(C)C(NC(=O)c1ccc(Cl)cc1)C(=O)O (configuration not stated) | -21.4%
34 | N#Cc1c(NC(=O)C2CC(Cl)=CCC2C(=O)O)sc2c1CCCCC2 (configuration not stated) | 18.3%
35 | CC1(c2ccc3ccccc3c2)NC(=O)NC1=O (configuration not stated) | 9.07%
36 | COc1cc(CCC(=O)N2CCN(c3ccccc3Cl)CC2)cc(OC)c1OC | -6.24%
37 | Cc1ccc(Nc2nc(N)nc(CSc3nnc(C)s3)n2)cc1 | 97.7% (active)
38 | COc1cccc(NC(=O)N2CCC(NC(=O)C(Cc3cccc(C)c3)NC(C)=O)CC2)c1 (configuration not stated) | 1.56%

Row | Structure (SMILES) | inhibition
39 | CC(C)CN(C(=O)c1cccc(S(=O)(=O)N2CCCCC2)c1)C1CCS(=O)(=O)C1 (configuration not stated) | -6.54%
40 | Cc1cc(Br)ccc1NC(=S)NC1CCCC1 | 35.4%
41 | O=C(CSc1nc(Nc2ccccc2)nc(N2CCOCC2)n1)Nc1cc(Cl)ccc1O | -4.02%
42 | CC(=O)c1cc(C#N)c(N2CCCCC2)nc1C | 1.31%
43 | Cc1ccc(S(=O)(=O)CC(=O)Nc2nnc(C)s2)cc1 | -7.78%
44 | COc1ccc(CCNC(=O)c2ccccc2OCc2ccccc2)cc1 | 14.7%
45 | CCOC(=O)N1CCN(Cc2nnc(-c3ccccc3Cl)o2)CC1 | -5.19%
46 | CCOC(=O)C1=C(CCc2ccccc2)NC(=O)NC1c1ccc2ccccc2c1 (configuration not stated) | 2.87%
47 | O=C(O)c1c(NC(=O)N2CCCC2)sc2c1CCCC2 | 36.9%
48 | C/C(=N/NC(=O)c1cc(Cl)ccc1O)C12CC3CC(CC(C3)C1)C2 | 25.6%
49 | CC(=O)c1sc(NC(=O)C2=NN(c3ccccc3)C(=O)CC2)nc1C | 21.6%
50 | C[C@H]1CCC[C@@]2(C)CCCC[C@]12O | 12.1%
51 | Nc1ccc(SCCN2C(=O)c3ccccc3C2=O)cc1 | 85% (active)
52 | CCCNC(=O)CCn1nc(-c2ccccc2)c2ccccc2c1=O | -10.6%
53 | C[C@@H](O)[C@@H]1NC(=O)[C@H](CCCCN)NC(=O)[C@H](Cc2c[nH]c3ccccc23)NC(=O)[C@H](Cc2ccccc2)NC(=O)[C@H](Cc2ccccc2)NC(=O)[C@H](CC(N)=O)NC(=O)[C@H](CCCCN)NC(=O)[C@@H](NC(=O)[C@@H]2CCCN2)CSSC[C@@H](C(=O)N[C@@H](CCCCN)C(=O)O)NC(=O)[C@H](CO)NC(=O)[C@H](CO)NC(=O)[C@H](Cc2ccccc2)NC1=O (H-PCKNFFWKTFSSCK-OH; disulfide 2-13) | -9.69%
54 | COc1ccc(-c2nc(CS(=O)CC(=O)NCc3ccccc3)c(C)o2)cc1OC (configuration not stated) | -3.29%
55 | CN(C(=O)CSc1nnc(-c2c[nH]c3ccccc23)o1)C1CCS(=O)(=O)C1 (configuration not stated) | -1.73%
56 | O=C(CN1CCN(c2ccccn2)CC1)NC1CCCCC1 | -9.42%
57 | CC1(C(=O)O)CCC(C(=O)Nc2ccc(Cl)c(Cl)c2)C1(C)C (configuration not stated) | -2.66%
